Drawing on PubChem BioAssay, this text covers z-score and composite z-score for nine molecules.

Activity calls are given as the source filed them.

A short description of assay [1]: E. coli DRC41 culture turbidity changes, primary screen, E. coli filamentation inducer project, strain DRC41, OD650, 48 h (AID 1152).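 Further: E. coli MC1000 strain DRC41 lacking acrAB efflux pump and sulA.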 Conditions: E. coli DRC41 (acrAB sulA), higher = more signal, called active from +8 up or from −8 down.
Assay [2] is described as follows: small-molecule binders of probe aLefty1, primary screen, biochemical, small-molecule microarray, 635/667 nm fluorescence (AID 1153).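 Further: score merges spot fluorescence with signal-to-noise ratio from the scanned slide images.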 The following applies: higher = more signal.
Assay [3] can be described thus: PSAC antagonists in infected red cells, primary screen, cell-based, P. falciparum Indochina, OD700, 1 h (AID 1154). The following applies: P. falciparum Indochina infected RBC osmotic lysis, higher = more signal, called active from +8 up or from −8 down.
The nature of assay [4]: PSAC antagonists in infected red cells, primary screen, cell-based, P. falciparum Indochina, OD700, 2 h (AID 1155).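 Further: lysis reports solute entry through the parasite surface anion channel PSAC; channel blockers reduce lysis of infected cells.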 Conditions: P. falciparum Indochina infected erythrocytes, osmotic lysis OD700; higher = more signal, called active from +8 up or from −8 down.
Assay [5] can be described thus: osmotic lysis modulators in infected erythrocytes, primary screen, PSAC antagonist project, cell-based, P. falciparum Indochina, OD700, 3 h (AID 1156). Conditions: higher = more signal, called active from +8 up or from −8 down.
The nature of assay [6]: PSAC antagonists in infected red cells, primary screen, cell-based, P. falciparum Indochina, OD700, 18 h (AID 1157). Conditions: P. falciparum Indochina infected erythrocytes, osmotic lysis OD700, 18 h; higher = more signal, called active from +8 up or from −8 down.
Assay [7] in a line: modulators of S6 phosphorylation in cells, primary screen, cell-based, A549, cytoblot, luminescence, serum-stimulated (AID 1158).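 Further: serum-stimulated A549 lung adenocarcinoma cells; signal is phosphorylated S6 detected by cytoblot immunostaining with HRP secondary.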 Conditions: A549 phospho-S6 cytoblot, 5 h, higher = more signal.
Assay [8] has as its target NADPH oxidase 2 (Homo sapiens) (UniProt P04839). Put plainly: NOX2-dependent H2O2 signal modulators, primary screen, NOX inhibitor project, cell-based, HEK293-NOX2, PMA-stimulated, Amplex Red fluorescence (AID 1159). Further: test concentration not given here. The following applies: 45 min, higher = more signal, called active from +8 up or from −8 down.
Assay [9] has as its target NADPH oxidase 4 (Homo sapiens) (UniProt Q9NPH5). The assay is described as follows: NOX4-dependent H2O2 signal modulators, primary screen, NOX inhibitor project, cell-based, HEK293-NOX4, tetracycline-induced, Amplex Red fluorescence (AID 1160). Conditions: 45 min, higher = more signal, called active from +8 up or from −8 down.
Assay [10] has as its target NADPH oxidase 5 (Homo sapiens) (UniProt Q96PH1). Put plainly: NOX5-dependent H2O2 signal modulators, primary screen, NOX inhibitor project, cell-based, HEK293-NOX5, Amplex Red fluorescence (AID 1161). Conditions: HEK293-NOX5, ionomycin, 45 min, higher = more signal.
Assay [11] in a line: A549 cell viability effects, profiling panel, calcein-AM fluorescence, 48 h, basal (AID 1162). Further: test concentration not given here. Conditions: higher = more signal.
Assay [12] in a line: adipocyte viability effects, profiling panel, cell-based, 3T3-L1 adipocytes, calcein-AM fluorescence, 48 h, basal (AID 1163). Further: test concentration not given here. Conditions: 3T3-L1 adipocytes viability, higher = more signal.
A short description of assay [13]: HepG2 cell viability effects, profiling panel, calcein-AM fluorescence, 48 h, basal (AID 1164). Further: test concentration not given here. Conditions: higher = more signal.
A short description of assay [14]: MM1S cell viability effects, profiling panel, calcein-AM fluorescence, 48 h, basal (AID 1165).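 Further: viability of MM1S multiple myeloma cells under basal unstimulated conditions; test concentration not given here.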 The following applies: higher = more signal.
Assay [15] in a line: basal RPMI8226 viability, no added stimulus, profiling panel, cell-based, calcein-AM fluorescence, 48 h, PK04 Diversity Set (AID 1166).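 Further: cells grown under basal conditions without added stimulus; test concentration not given here.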 Conditions: RPMI8226 myeloma viability, higher = more signal.
A short description of assay [16]: basal HepG2 mitochondrial membrane potential changes, profiling panel, cell-based, JC-1 fluorescence, 24 h, 100 nL compound (AID 1167). Further: test concentration not given here. The following applies: higher = more signal.
Assay [17] is described as follows: basal 3T3-L1 adipocyte mitochondrial potential changes, profiling panel, cell-based, JC-1 fluorescence, 3T3-L1 adipocytes, 24 h, 100 nL compound (AID 1168). Further: test concentration not given here. The following applies: JC-1 mitochondrial fluorescence, higher = more signal, called active from +8 up or from −8 down.
Assay [18] can be described thus: basal RPMI8226 mitochondrial membrane potential changes, profiling panel, cell-based, JC-1 fluorescence, 24 h, 100 nL compound (AID 1169). Further: test concentration not given here. The following applies: RPMI8226 myeloma, JC-1 mitochondrial potential fluorescence, higher = more signal.
The nature of assay [19]: basal MM1S mitochondrial membrane potential changes, profiling panel, cell-based, JC-1 fluorescence, 24 h, 100 nL compound (AID 1170). Further: test concentration not given here. Conditions: higher = more signal.
The nature of assay [20]: A549 lung cancer cell viability effects, profiling panel, resazurin fluorescence, 24 h, PK04 Diversity Set (AID 1171). Further: test concentration not given here. Conditions: higher = more signal, called active from +8 up or from −8 down. A general note: Alamar Blue is a resazurin reagent that responds to reducing activity.

Sequence of NADPH oxidase 5 (Homo sapiens) (Q96PH1 whole entry, looked up): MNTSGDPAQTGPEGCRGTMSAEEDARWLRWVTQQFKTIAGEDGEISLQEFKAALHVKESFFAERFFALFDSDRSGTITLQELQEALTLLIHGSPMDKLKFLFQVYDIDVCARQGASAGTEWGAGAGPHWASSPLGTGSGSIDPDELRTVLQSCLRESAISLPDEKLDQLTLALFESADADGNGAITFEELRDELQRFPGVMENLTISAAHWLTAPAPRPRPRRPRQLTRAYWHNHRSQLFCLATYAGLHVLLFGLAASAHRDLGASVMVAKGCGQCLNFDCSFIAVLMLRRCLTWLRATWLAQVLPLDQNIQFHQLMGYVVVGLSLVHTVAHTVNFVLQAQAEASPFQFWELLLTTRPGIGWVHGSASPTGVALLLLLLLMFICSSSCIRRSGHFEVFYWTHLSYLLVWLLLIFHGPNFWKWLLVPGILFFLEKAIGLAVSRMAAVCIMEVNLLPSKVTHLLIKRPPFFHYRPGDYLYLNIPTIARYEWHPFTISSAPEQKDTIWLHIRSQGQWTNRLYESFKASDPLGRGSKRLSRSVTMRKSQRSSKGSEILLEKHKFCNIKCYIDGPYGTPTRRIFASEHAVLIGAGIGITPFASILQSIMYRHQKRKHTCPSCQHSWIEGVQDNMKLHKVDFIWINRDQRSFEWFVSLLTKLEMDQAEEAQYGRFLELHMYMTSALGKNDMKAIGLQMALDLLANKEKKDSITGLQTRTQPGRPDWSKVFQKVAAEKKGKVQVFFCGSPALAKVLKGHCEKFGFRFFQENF
Sequence of NADPH oxidase 2 (Homo sapiens) (P04839 whole entry, looked up): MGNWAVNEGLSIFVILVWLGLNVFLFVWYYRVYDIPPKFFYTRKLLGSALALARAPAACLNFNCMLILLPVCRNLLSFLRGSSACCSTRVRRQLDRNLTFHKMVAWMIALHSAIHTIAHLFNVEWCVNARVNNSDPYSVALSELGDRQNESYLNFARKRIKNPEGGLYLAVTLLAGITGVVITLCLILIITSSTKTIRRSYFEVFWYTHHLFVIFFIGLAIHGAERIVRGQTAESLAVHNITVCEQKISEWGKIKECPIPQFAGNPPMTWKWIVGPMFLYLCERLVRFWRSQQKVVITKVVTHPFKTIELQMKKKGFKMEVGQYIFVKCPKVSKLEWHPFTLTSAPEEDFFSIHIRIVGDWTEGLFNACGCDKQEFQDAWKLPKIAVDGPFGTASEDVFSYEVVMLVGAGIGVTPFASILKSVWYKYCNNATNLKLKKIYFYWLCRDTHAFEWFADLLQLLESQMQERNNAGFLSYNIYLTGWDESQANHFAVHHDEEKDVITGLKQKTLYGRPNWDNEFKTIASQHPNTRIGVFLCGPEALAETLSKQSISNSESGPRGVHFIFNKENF
Sequence of NADPH oxidase 4 (Homo sapiens) (Q9NPH5 whole entry, looked up): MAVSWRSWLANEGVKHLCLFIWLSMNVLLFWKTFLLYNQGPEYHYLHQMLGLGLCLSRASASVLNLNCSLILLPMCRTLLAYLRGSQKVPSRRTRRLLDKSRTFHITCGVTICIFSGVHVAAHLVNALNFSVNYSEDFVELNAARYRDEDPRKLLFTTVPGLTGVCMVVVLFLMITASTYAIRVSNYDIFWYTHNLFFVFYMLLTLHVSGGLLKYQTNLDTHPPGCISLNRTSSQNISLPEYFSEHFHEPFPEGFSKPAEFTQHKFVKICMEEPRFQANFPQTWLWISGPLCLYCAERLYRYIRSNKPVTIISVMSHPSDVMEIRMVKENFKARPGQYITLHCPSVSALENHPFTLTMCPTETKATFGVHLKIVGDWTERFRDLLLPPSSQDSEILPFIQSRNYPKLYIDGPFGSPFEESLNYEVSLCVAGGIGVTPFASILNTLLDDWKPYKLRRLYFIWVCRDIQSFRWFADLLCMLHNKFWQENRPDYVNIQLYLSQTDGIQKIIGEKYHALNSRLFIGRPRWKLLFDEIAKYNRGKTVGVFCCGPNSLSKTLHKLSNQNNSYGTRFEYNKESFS

`COCCCNC(=O)[C@@]1(Sc2ccc(C)cc2)CC(=O)N(Cc2ccccc2)[C@@H]1c1ccc(CO)cc1`: the z-score was 0.186 (inactive) in [1]; 1.25 (inactive) in assay [3]; 0.505 (inactive) in [4]; 1.14 (inactive) in [5]; 0.107 (inactive) in assay [6]; -0.0519 in assay [7]. For the same molecule, the z-score is 0.462 (inactive) in assay [8]; 0.917 (inactive) in assay [9]; 0.162 in [10]; -0.837 in assay [11]; 0.0417 in [12]; -0.543 in assay [13]. In addition, the z-score was -0.0185 in assay [14]; 0.381 in assay [15]; -0.658 in assay [16]; -0.265 (inactive) in [17]; 0.216 in assay [18]; -1.38 in assay [19]. Further, in [20], the z-score is 1.28 (inactive). The composite z-score in assay [2] is -1.12.

For the molecule `Cc1ccc(S[C@]2(C(=O)NCCCN(C)C)CC(=O)N(Cc3ccccc3)[C@@H]2c2ccc(CO)cc2)cc1`, the z-score was 0.239 (inactive) in [1]; 2.24 (inactive) in assay [3]; 0.077 (inactive) in assay [4]; 1.5 (inactive) in [5]; 0.013 (inactive) in [6]; 0.161 in assay [7]. Besides, the z-score is -3.38 (inactive) in assay [8]; 0.6 (inactive) in [9]; 1.89 in assay [10]; 0.931 in assay [11]; -0.084 in [12]; -0.569 in assay [13]. For the same molecule, the z-score in assay [14] is -0.569; in [15] it was -1.12; in assay [16] it was 0.816; in assay [17], -0.946 (inactive); in [18] it was -0.718; in assay [19], 0.706. Moreover, the z-score in assay [20] is 0.516 (inactive). Besides, the composite z-score in assay [2] was 0.136.

Consider `COCCOC(=O)N1C(=O)[C@@]2(c3cc(C#Cc4ccc(OC)cc4)ccc31)[C@H](c1ccc(OCCO)cc1)N1[C@H](c3ccccc3)[C@H](c3ccccc3)OC(=O)[C@H]1[C@@H]2C(=O)N1CCc2cc(OC)c(OC)cc2C1`, for which the z-score in [1] is 2.55 (inactive); in [3], 4.14 (inactive); in assay [4], 1.8 (inactive); in [5], -0.867 (inactive); in assay [6] it was 0.608 (inactive); in assay [7] it was 1.02. Further, the z-score in [8] was 0.576 (inactive); in assay [9] it was 0.459 (inactive); in [10], 1.27; in assay [11], 0.618; in assay [12] it was 0.979; in assay [13], 0.156. In addition, the z-score in [14] is 0.427; in assay [15], 0.959; in assay [16] it was -0.343; in assay [17], 2.92 (inactive); in [18], -0.322; in [19], -1.24. In addition, in assay [20], the z-score was 0.216 (inactive). Besides, in assay [2], the composite z-score came out at 0.212.

Regarding `Cc1ccc(N2C(=O)c3ccccc3[C@@H](C(=O)NC(C)C)[C@@H]2c2ccc(CO)cc2)nc1`, the z-score in assay [1] is 0.358 (inactive); in [3], 2.41 (inactive); in assay [4] it was 0.474 (inactive); in [5] it was 0.884 (inactive); in assay [6] it was 0.596 (inactive); in [7], 0.45. In addition, the z-score was 0.0802 (inactive) in assay [8]; -1.16 (inactive) in [9]; -2.61 in [10]; -0.749 in assay [11]; -0.0953 in assay [12]; -0.617 in [13]. Besides, the z-score in assay [14] is 0.385; in [15], -0.526; in assay [16], 0.199; in assay [17] it was -0.286 (inactive); in [18], 0.918; in assay [19], -0.67. Besides, in [20], the z-score was 2.16 (inactive). The molecule also had a composite z-score in [2] of -0.641.

As to `O=C1C2C=CC(C(O)C3CC=CCC3)N(n3cnnc3)C2C(=O)N1Cc1ccccc1` (stereo not given), the z-score in [1] is -1.37 (inactive); in [3], 1.36 (inactive); in assay [4] it was 0.585 (inactive); in assay [5], 0.576 (inactive); in assay [6], 0.388 (inactive); in assay [7], -0.792. Moreover, the z-score in assay [8] is -0.621 (inactive); in assay [9] it was -1.61 (inactive); in assay [10], -1.34; in assay [11], -0.563; in [12] it was -0.801; in assay [13], 0.253. For the same molecule, the z-score in assay [14] was -0.379; in assay [15], -0.255; in [16], -0.937; in assay [17], -0.132 (inactive); in assay [18], 0.46; in assay [19], -0.109. For the same molecule, the z-score in assay [20] is -0.62 (inactive). In assay [2], this molecule gave a composite z-score of 0.0455.

In the case of `COc1cc2c(cc1O)C(c1ccc(CN3CCCC3)cc1)N(Cc1sc3ccccc3c1Cl)CC2` (stereo not given), the z-score in assay [1] was 0.13 (inactive); in assay [3], 12.5 (active); in assay [4] it was 2.66 (inactive); in [5], 0.913 (inactive); in [6], 1.7 (inactive); in assay [7] it was 0.0223. Moreover, the z-score in assay [8] is -3.44 (inactive); in assay [9], -3.41 (inactive); in assay [10], -4; in assay [11], -0.42; in assay [12], -0.0706; in [13], -1.5. The z-score in [14] is -1.89; in assay [15] it was -1.24; in [16] it was -0.535; in [17] it was -0.506 (inactive); in [18] it was -0.105; in [19], -0.774. For the same molecule, the z-score in assay [20] is 0.835 (inactive). This molecule yielded a composite z-score in assay [2] of -0.113.

As for `COC(=O)[C@@]1(Cc2ccc(OC)cc2)[C@H]2c3cc(C(=O)N4CCCC4)n(C[C@H](O)CO)c3C[C@H]2CN1C(=O)c1ccccc1`, the z-score in [1] is -0.599 (inactive); in assay [3], 1.24 (inactive); in assay [4], -0.478 (inactive); in assay [5] it was 0.425 (inactive); in assay [6] it was 0.201 (inactive); in assay [7], 0.245. In addition, the z-score in assay [8] was 0.4 (inactive); in assay [9] it was 0.18 (inactive); in assay [10], -3.78; in assay [11], -0.892; in assay [12] it was -0.113; in assay [13], 0.255. Besides, the z-score in assay [14] is -1.05; in assay [15] it was 0.197; in assay [16], 1.76; in assay [17], 0.585 (inactive); in assay [18] it was 0.933; in [19], -1.03. In [20], the z-score was 0.336 (inactive). Further, in [2], the composite z-score stood at 0.132.

For the molecule `O=C(NCC(O)CO)[C@@]1(Cc2ccccc2)COC(c2ccc(OCCCO)cc2)=N1` (stereo not given in full), the z-score was 0.712 (inactive) in [1]; 8.57 (active) in assay [3]; 0.648 (inactive) in assay [4]; 2.87 (inactive) in [5]; 0.472 (inactive) in [6]; -0.404 in assay [7]. Also, the z-score is -0.44 (inactive) in assay [8]; 0.82 (inactive) in [9]; 0.132 in assay [10]; -0.0736 in assay [11]; -0.183 in assay [12]; -0.283 in [13]. The z-score was -0.467 in assay [14]; -0.164 in assay [15]; -0.201 in [16]; -0.817 (inactive) in assay [17]; -0.805 in assay [18]; -0.89 in assay [19]. The z-score in [20] is -0.0991 (inactive). In [2], this molecule gave a composite z-score of -0.266.

Take `CC(C)C(O)C1C=CC2C(=O)N(C)C(=O)C2N1N1CCCCC1` (stereo not given): the z-score in [1] was -1.77 (inactive); in [3], 0.193 (inactive); in assay [4], 1.22 (inactive); in [5], 0.0667 (inactive); in assay [6], 1 (inactive); in assay [7] it was -0.87. Also, the z-score in [8] was -0.569 (inactive); in assay [9], -0.278 (inactive); in assay [10] it was -1.52; in assay [11], 0.553; in assay [12], -0.0255; in assay [13] it was -0.306. Moreover, the z-score in assay [14] was -0.602; in assay [15] it was -1.34; in assay [16] it was -0.778; in assay [17] it was -0.307 (inactive); in assay [18], 0.643; in assay [19] it was -0.189. For the same molecule, in [20], the z-score was -0.153 (inactive). This molecule also gave a composite z-score in [2] of 0.134.
